Experimental data from PubChem BioAssay (NCATS).
Records with an inconclusive call do not appear. Active and inactive are the calls of the source. Unless noted, the call rests on the fitted dose curve; in most records, active means well fitted curve in the direction sought with a large enough effect; inconclusive means small, poorly fitted or top-dose-only effect, or another doubt; inactive means no such curve, though single readings can be large; an effect the other way counts as inactive or inconclusive.

Assays:
[1] = Cell Viability - BJ (AID 421; calls by dose curve;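 further: potency means the concentration at half of the fitted maximal effect; cells exposed to compound for 40 hours at 37 °C before readout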); conditions: BJ fibroblast viability, qHTS
Procedure, shortened: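 Quantitative HTS: ATP depletion in BJ cells after 40 hr compound exposure in complete culture medium, detected with CellTiter-Glo; AC50 from standard Hill fits.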

[2] = Cell Viability - Jurkat (AID 426;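 active means dose-dependent loss of cell ATP signal giving a full or clear fitted curve, ranked by lower potency value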; further: potency means the concentration at half of the fitted maximal effect); conditions: qHTS
Procedure, shortened: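 qHTS, 1536-well; Jurkat E6-1, 5000 cells/well, complete medium; cpd 40 hr, 37 °C; CellTiter-Glo 20 min RT; luminescence. AC50 by Hill fit.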

[3] = Cell Viability - Hek293 (AID 427;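 active means compounds whose dose-response curve shows a full or clear partial loss of cell viability, called from curve shape rather than a numeric limit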;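 further: potency means the concentration at half of the fitted maximal effect; cells exposed to compound for 40 hours at 37 °C before reading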); conditions: qHTS
Procedure, shortened: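 AC50 values derive from Hill-modelled concentration-response of ATP-based luminescence, normalized between DMSO-only and 100 uM tamoxifen controls. Cells were exposed in complete culture medium for 40 hr at 37 °C before detection.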

[4] = Cell Viability - HepG2 (AID 433; calls by dose curve;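 further: potency means the concentration at half of the fitted maximal effect; potency for ATP loss meaning cytotoxicity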); conditions: qHTS
Procedure, shortened: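 ATP luminescence (CellTiter-Glo) after 40 h compound exposure, 37 °C, HepG2, 1500 cells/well, complete medium. Normalized: DMSO = basal, 100 uM tamoxifen = 100% inhibition. AC50 via standard Hill equation.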

[5] = Cell Viability - MRC5 (AID 434; calls by dose curve;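 further: potency means the concentration at half of the fitted maximal effect; potency reflects cytotoxicity seen as loss of intracellular ATP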); conditions: MRC5 lung fibroblast viability, qHTS
Procedure, shortened: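 MRC5 normal human lung fibroblasts (1500/well) were treated with compounds for 40 hr at 37 °C in complete medium, and viable cells were measured as intracellular ATP by CellTiter-Glo luminescence. AC50 came from Hill fits, normalized to DMSO and 100 uM tamoxifen.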

[6] = Cell Viability - SK-N-SH (AID 435; calls by dose curve; further: potency means the concentration at half of the fitted maximal effect); conditions: SK-N-SH neuroblastoma cell viability qHTS
Procedure, shortened: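 CellTiter-Glo ATP luminescence, 20 min RT read; cells pre-plated 5 hr, compound 40 hr at 37 °C, 1500 cells/well, complete medium. Normalized DMSO = 0, 100 uM tamoxifen = 100% inhibition; Hill-fit AC50.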

[7] = target: Mitogen-activated protein kinase 10 (Mus musculus) (UniProt Q61831); assay: JNK3 AlphaScreen Assay (AID 530; active means well fitted curve in either direction with a large enough effect, not every such curve was filed as active;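 further: kinase came from lysate of stimulated human HepG2 cells; signal reports phosphorylation of biotinylated GST-cJun 1-79 at Ser73 with 10 µM ATP; on the % scale 0 is the no-effect control and ±100 the full control effect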); conditions: JNK3 lysate, c-Jun phosphorylation; series mostly up to 57.1 µM
Procedure, shortened: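 Inhibitors reduce antibody binding to phosphorylated biotin-cJun, lowering AlphaScreen luminescence. Lysates from HepG2 cells pre-activated by IL-1beta plus TNF-alpha supplied JNK3; compounds were titrated.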

[8] = Cell Viability - N2a (AID 540); conditions: N2a mouse neuroblastoma cell viability; activity change, negative = cytotoxicity: at 92.2 µM (top of the series);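 further: plate controls were DMSO alone for no effect and tamoxifen control for full effect; nearly all actives have a fitted effect of over 45% in size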
Procedure, shortened: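 Luminescent ATP signal (CellTiter-Glo, 20 min at room temperature) served as the viability read-out after N2a cells were treated with compounds for 40 hours at 37 °C. Concentration-response data were fitted to the Hill equation for AC50.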

[9] = Cell Viability - NIH 3T3 (AID 541); conditions: NIH 3T3 cell viability, qHTS; activity change, negative = cytotoxicity: at 92.2 µM (top of the series);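 further: plate controls were DMSO alone for no effect and tamoxifen positive control for full effect; nearly all actives have a fitted effect of over 25% in size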
Procedure, shortened: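 Luminescent ATP signal (CellTiter-Glo) served as the viability read-out after NIH 3T3 cells were exposed to compounds over a concentration range for 40 hr at 37 °C. Hill-equation modelling of concentration-response data gave AC50.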

[10] = Cell Viability - HUV-EC-C (AID 542); conditions: HUV-EC-C endothelial cell viability, qHTS; series mostly up to 92.2 µM; further: on the % scale 0 is the no-effect control and ±100 the full control effect; nearly all actives have a fitted effect of over 35% in size
Procedure, shortened: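 qHTS cytotoxicity: HUV-EC-C, 1000 cells/well, 5 hr settle, compound 40 hr 37 °C, CellTiter-Glo, luminescence. AC50 via Hill equation.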

[11] = Cell Viability - H-4-II-E (AID 543); conditions: H-4-II-E rat hepatoma viability; series mostly up to 92.2 µM; further: on the % scale 0 is the no-effect control and ±100 the full control effect; nearly all actives have a fitted effect of over 35% in size
Procedure, shortened: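 Luminescent ATP signal (CellTiter-Glo) served as the viability read-out, with cytotoxicity seen as a concentration-dependent ATP drop. Cells were treated for 40 hours in complete medium. AC50 values derive from Hill-equation modelling.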

[12] = Cell Viability - Mesenchymal (AID 546); conditions: mesenchymal cells viability, qHTS; series mostly up to 91.7 µM;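 further: cells exposed to compound for 40 hours before reading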
Procedure, shortened: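 Normal human renal glomerulus-derived kidney mesenchymal cells, 1000 per well in complete medium, were treated with compounds for 40 hr at 37 °C. Viability was read as intracellular ATP by CellTiter-Glo luminescence; AC50 values came from Hill-equation fits of qHTS concentration-response data.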

[13] = Cellular Toxicity (caspase-3) HepG2 (AID 654); conditions: HepG2 caspase-3 activation, luminescence; series mostly up to 92.2 µM;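 further: cells exposed to compound for 16 hours before reading; 0% = DMSO alone and 100% = caspase signal from 100 µM tamoxifen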
Procedure, shortened: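 Cells plated 5 hr at 37 °C, compound added, incubated 16 hr at 37 °C. Caspase-Glo 3/7 reagent followed, 20 min at room temperature, then luminescence read. Activation scored as signal increase; AC50 from Hill fit.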

[14] = Cellular Toxicity (caspase-3) HUV-EC-C (AID 656); conditions: HUV-EC-C cells, caspase-3 activation (apoptosis), vehicle = 0, 100 µM tamoxifen = 100%; series mostly up to 92.2 µM
Procedure, shortened: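 Luminescent caspase-3/7 activation (aminoluciferin substrate cleavage) in HUV-EC-C cells after 16 hr compound exposure, 37°C. Signal normalized to DMSO basal and 100 uM tamoxifen as 100%; AC50 from concentration-response fitted with the Hill equation.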

[15] = Cellular Toxicity (caspase-3) SHSY5Y (AID 657); conditions: SH-SY5Y caspase-3 activation, DMSO zero, 10 µM staurosporine = 100%; series mostly up to 91.7 µM;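 further: cells exposed to compound for 16 hours at 37 °C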
Procedure, shortened: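 Luminescent caspase-3/7 readout (aminoluciferin release) in SH-SY5Y cells after 16 h compound exposure in complete medium. Activity scaled between DMSO basal and 10 uM staurosporine as 100%; concentration-response fitted to Hill equation for AC50.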

[16] = Cellular Toxicity (caspase-3) BJ (AID 658); conditions: BJ fibroblasts, luminescence, normalized: DMSO 0%, staurosporine 100%; series mostly up to 91.7 µM;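 further: cells exposed to compound for 16 hours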
Procedure, shortened: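 Luminescent aminoluciferin-substrate cleavage reports caspase 3/7 activity in normal human BJ fibroblasts after 16 hr compound exposure at 37 °C. Normalized to DMSO (basal) and 10 uM staurosporine (100%); AC50 from Hill fit of concentration-response.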

[17] = Cellular Toxicity (caspase-3) MRC-5 (AID 659); conditions: MRC-5 cells, luminescence, normalized: DMSO 0%, 10 µM staurosporine 100%; series mostly up to 91.7 µM;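 further: cells exposed to compound for 16 h at 37 °C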
Procedure, shortened: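 Luminescence from caspase-cleaved aminoluciferin substrate (Caspase-Glo 3/7, 1 hr RT) reports caspase 3/7 activity in MRC-5 lung fibroblasts after 16 hr compound exposure. Normalized to DMSO basal and 10 uM staurosporine as 100%; AC50 from Hill fits.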

[18] = Cell Viability - SH-SY5Y (AID 544); conditions: SH-SY5Y neuroblastoma cell viability; viability change, negative = cytotoxic: at 92.2 µM (top of the series); further: nearly all actives have a fitted effect of over 55% in size
Procedure, shortened: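 Luminescent ATP read-out (CellTiter-Glo) measures loss of viable SH-SY5Y neuroblastoma cells after 40 hr compound exposure at 37 °C. AC50 values derive from standard Hill modelling of qHTS concentration-response data.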

[19] = Cell Viability - Renal Proximal Tubule (AID 545); conditions: renal proximal tubule cells viability, primary cells of rat origin; series mostly up to 91.7 µM; further: nearly all actives have a fitted effect of over 40% in size
Procedure, shortened: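 Rat kidney proximal tubule cells, freshly isolated; 1000 cells/well, 5 hr settle, compound 40 hr 37 °C. CellTiter-Glo 20 min RT, luminescence read. AC50 by standard Hill fit.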

[20] = Cellular Toxicity (caspase-3) Jurkat (AID 655); conditions: Jurkat caspase-3 activation, luminescence; caspase-3 activation: at 92.2 µM (top of the series), DMSO = 0%, tamoxifen = 100%;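 further: cells exposed to compound for 16 h at 37 °C before reading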
Procedure, shortened: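 Luminescent caspase-3/7 readout (aminoluciferin substrate cleavage) in human T-cell leukemia Jurkat cells after 16 hr compound exposure. Concentration-response normalized to DMSO and 100 uM tamoxifen; AC50 by standard Hill equation.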

Cc1cc(C2(c3cc(C)c(O)cc3C)OS(=O)(=O)c3ccccc32)c(C)cc1O
inactive: Potency [1] > 92 µM | Potency [2] > 92 µM | Potency [3] > 92 µM | Potency [4] > 92 µM | Potency [5] > 92 µM | Potency [6] > 92 µM | outcome [7] | activity change, negative = cytotoxicity [8] -2.09% | Potency [9] | Potency [10] | Potency [11] | Potency [12] | Potency [13] | outcome [14] | outcome [15] | outcome [16] | outcome [17]

COc1ccc(N=[N+]([O-])c2ccc(OC)cc2)cc1
inactive: Potency [1] > 92 µM | Potency [2] > 92 µM | Potency [3] > 92 µM | Potency [4] > 92 µM | Potency [5] > 92 µM | Potency [6] > 92 µM | outcome [7] | activity change, negative = cytotoxicity [8] -19% | Potency [9] | Potency [10] | Potency [18] | Potency [19] | Potency [13] | caspase-3 activation [20] -8.89% | outcome [14] | outcome [15] | outcome [16] | outcome [17]

CCOCC(=O)O
inactive: Potency [1] > 92 µM | Potency [2] > 92 µM | Potency [3] > 92 µM | Potency [4] > 92 µM | Potency [5] > 92 µM | Potency [6] > 92 µM | outcome [7] | activity change, negative = cytotoxicity [8] -1.83% | Potency [9] | Potency [10] | Potency [18] | Potency [19] | Potency [12] | Potency [13] | caspase-3 activation [20] -1.08% | outcome [14] | outcome [15] | outcome [16] | outcome [17]

CC(C)c1ccccc1
inactive: Potency [1] > 92 µM | Potency [2] > 92 µM | Potency [3] > 92 µM | Potency [4] > 92 µM | Potency [5] > 92 µM | Potency [6] > 92 µM | outcome [7] | activity change, negative = cytotoxicity [8] -8.99% | Potency [9] | Potency [10] | Potency [18] | Potency [19] | Potency [12] | Potency [13] | caspase-3 activation [20] -0.787% | outcome [14] | outcome [15] | outcome [16] | outcome [17]

CC(=O)Nc1ccc(C)cc1
inactive: Potency [1] > 92 µM | Potency [2] > 92 µM | Potency [3] > 92 µM | Potency [4] > 92 µM | Potency [5] > 92 µM | Potency [6] > 92 µM | outcome [7] | activity change, negative = cytotoxicity [8] -10.4% | Potency [9] | Potency [10] | Potency [11] | Potency [19] | Potency [12] | Potency [13] | outcome [14] | outcome [15] | outcome [16] | outcome [17]

C=CC(=O)NC(C)C
inactive: Potency [1] > 92 µM | Potency [2] > 92 µM | Potency [3] > 92 µM | Potency [4] > 92 µM | Potency [5] > 92 µM | Potency [6] > 92 µM | outcome [7] | activity change, negative = cytotoxicity [8] 4.17% | Potency [9] | Potency [10] | Potency [18] | Potency [19] | Potency [12] | Potency [13] | caspase-3 activation [20] -1.34% | outcome [14] | outcome [15] | outcome [16] | outcome [17]

c1ccc2[nH]cnc2c1
inactive: Potency [1] > 92 µM | Potency [2] > 92 µM | Potency [3] > 92 µM | Potency [4] > 92 µM | Potency [5] > 92 µM | Potency [6] > 92 µM | outcome [7] | activity change, negative = cytotoxicity [8] -1.37% | Potency [9] | Potency [10] | Potency [18] | Potency [19] | Potency [12] | Potency [13] | caspase-3 activation [20] 1.18% | outcome [14] | outcome [15] | outcome [16] | outcome [17]

S=C([S-])NCCNC(=S)[S-].[Zn+2]
inactive: Potency [1] > 92 µM | Potency [2] > 92 µM | Potency [3] > 92 µM | Potency [4] > 92 µM | Potency [5] > 92 µM | Potency [6] > 92 µM | outcome [7] | activity change, negative = cytotoxicity [8] -5.49% | Potency [9] | Potency [10] | Potency [11] | Potency [12] | Potency [13] | caspase-3 activation [20] 5.46% | outcome [14] | outcome [15] | outcome [16] | outcome [17]

CC1CCCO1 (stereo not drawn)
inactive: Potency [1] > 92 µM | Potency [2] > 92 µM | Potency [3] > 92 µM | Potency [4] > 92 µM | Potency [5] > 92 µM | Potency [6] > 92 µM | outcome [7] | activity change, negative = cytotoxicity [8] -13.8% | Potency [9] | Potency [10] | Potency [18] | Potency [19] | Potency [12] | Potency [13] | caspase-3 activation [20] 1.31% | outcome [14] | outcome [15] | outcome [16]

Cc1ccc2oc(=O)ccc2c1
inactive: Potency [1] > 92 µM | Potency [2] > 92 µM | Potency [3] > 92 µM | Potency [4] > 92 µM | Potency [5] > 92 µM | Potency [6] > 92 µM | outcome [7] | activity change, negative = cytotoxicity [8] -1.53% | Potency [9] | Potency [10] | Potency [19] | Potency [13] | caspase-3 activation [20] 0.624% | outcome [14] | outcome [15] | outcome [16] | outcome [17]

N#CCc1ccccc1[N+](=O)[O-]
inactive: Potency [1] > 92 µM | Potency [2] > 92 µM | Potency [3] > 92 µM | Potency [4] > 92 µM | Potency [5] > 92 µM | Potency [6] > 92 µM | outcome [7] | activity change, negative = cytotoxicity [8] -1.71% | Potency [9] | Potency [19] | Potency [13] | caspase-3 activation [20] 1.28% | outcome [14] | outcome [15] | outcome [16] | outcome [17]

CCCCC(CC)COCC1CO1 (stereo not drawn)
inactive: Potency [1] > 92 µM | Potency [2] > 92 µM | Potency [3] > 92 µM | Potency [4] > 92 µM | Potency [5] > 92 µM | Potency [6] > 92 µM | outcome [7] | activity change, negative = cytotoxicity [8] -13.9% | Potency [9] | Potency [10] | Potency [19] | outcome [14] | outcome [15] | outcome [16] | outcome [17]
